Screening results deposited in PubChem BioAssay by National Center for Advancing Translational Sciences (NCATS).
ELG1 repair inh: inhibitors of ELG1-dependent DNA repair in HEK293T cells | HEK293T ELG1-luciferase reporter, luminescence, 16 h; DNA damage induced by 5-fluorouridine | Potency, µM (top dose mostly 46.1 µM), inactives show top-dose activity change, negative = inhibition, usual class: inhibitors | 2.3% of 330,000 active; note: potency is the fitted concentration of half-maximal effect; nearly all actives have a fitted effect of over 55% in size
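5-Fluorouridine DNA damage + compound/DMSO, 2,000 cells/well, 16 h, 37 °C/5% CO2. ONE-Glo, 30 min RT, luminescence. Readout = decrease in reporter signal.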
IL1B secr inh: inflammasome signaling inhibition, IL-1 beta readout | AID 743279 | activity change, % at 57.5 µM | 4.7% of 360,000 active | THP-1 LPS/ATP IL-1B secretion, AlphaLISA, 16 h; active compounds read low; in the data active = activity change below about -50%; inconclusive = mostly about -30% to -49%
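THP-1 cells pretreated 1 hr with compounds (up to 57.5 uM final), then stimulated with LPS (250 ng/mL final) plus ATP (1.25 mM final); secreted IL-1B measured by AlphaLISA after 16 hr, decreased signal indicating inhibition.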
TDP1 cell CPT: growth inhibition of DT40 Tdp1-/-;hTDP1 cells with camptothecin (screen for TDP1 inhibitors). chicken DT40 Tdp1-/-;hTDP1 cells + 20 nM CPT, ATP luminescence, 48 h. Potency, µM (highest dose often 46.2 µM), without a hit: at the top dose activity change, negative = growth inhibition, hits mostly inhibitors. 12% of 420,000 active; note: potency is the fitted concentration of half-maximal effect; nearly all actives have a fitted effect of over 55% in size
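Chicken DT40 Tdp1-/- cells stably complemented with human TDP1 were seeded at 400 cells/well in medium containing 20 nM camptothecin, exposed to pin-transferred compounds, and grown at 37 °C for at least 48 hr. Viability was read as ATP luminescence.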
Gal4-VP16 FLuc: Gal4-VP16 reporter inhibition counter-screen | AID 2546 | Drosophila S2 Gal4-VP16 UAS-luciferase, luminescence, 20 h | Potency, µM (titrated, usually from 53.6 µM), for inactives: at the highest dose activity, negative = inhibition, hits mostly inhibitors | 3.5% of 310,000 active;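 note: Gal4-VP16 expression switched on by copper sulfate through the metallothionein promoter; potency is the fitted concentration of half-maximal effect; nearly all actives have a fitted effect of over 50% in size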
RORg inh: ROR gamma (mouse) transcription inhibition; Drosophila S2 Gal4-RORgamma UAS-luciferase reporter, 20 h; Potency, µM (doses to about 53.6 µM), for inactives: at the top dose activity change, negative = inhibition, hits mostly inhibitors; 5.4% of 310,000 active; note: potency is the fitted concentration of half-maximal effect; nearly all actives have a fitted effect of over 60% in size
Target sequence (P51450 whole entry, looked up, the tested form may be a part): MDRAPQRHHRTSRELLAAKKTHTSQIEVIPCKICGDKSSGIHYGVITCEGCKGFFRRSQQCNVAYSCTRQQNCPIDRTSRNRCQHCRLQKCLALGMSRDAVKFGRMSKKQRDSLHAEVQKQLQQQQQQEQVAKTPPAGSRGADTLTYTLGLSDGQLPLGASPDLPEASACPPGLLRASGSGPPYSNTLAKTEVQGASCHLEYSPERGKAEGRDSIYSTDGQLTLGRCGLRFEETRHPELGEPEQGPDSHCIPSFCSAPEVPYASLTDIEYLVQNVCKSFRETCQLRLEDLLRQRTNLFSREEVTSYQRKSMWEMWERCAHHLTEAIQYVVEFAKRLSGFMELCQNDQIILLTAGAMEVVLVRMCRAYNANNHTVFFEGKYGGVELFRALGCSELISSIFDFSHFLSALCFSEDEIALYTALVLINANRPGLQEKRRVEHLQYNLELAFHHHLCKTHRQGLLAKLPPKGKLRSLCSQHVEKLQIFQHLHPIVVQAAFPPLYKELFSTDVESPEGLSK
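Using a luciferase readout, inhibitors were identified by reduced reporter activity in Drosophila cells coexpressing a copper-inducible Gal4–ROR gamma fusion and UAS-driven Photinus luciferase, incubated 20 hr after 700 uM copper sulfate.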
DT40 TDP1 no CPT: qHTS for Inhibitors of human tyrosyl-DNA phosphodiesterase 1 (TDP1): qHTS in cells in absence of CPT | Potency, µM (highest dose often 46.2 µM), without a hit: at the top dose activity change, negative = growth inhibition, usual class: inhibitors | DT40 Tdp1-/- hTDP1 cells, no CPT, ATP luminescence, 48 h | AID 686978, 2013 | 15% of 420,000 active; note: potency is the fitted concentration of half-maximal effect; nearly all actives have a fitted effect of over 55% in size
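Compound effects on proliferation are scored in DT40 Tdp1-/-;hTDP1 cells in the absence of CPT. ATP levels (CellTiter-Glo luminescence) are recorded after a ≥48 hr, 37 °C incubation.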
The depositor's hits bear a star; [ ] = remark or other dose. Only some compounds are listed: those with a hit (about 21% of all), similar ones and a draw of the others. Unless noted, calls come from the whole dose curve; as a rule, active = well fitted curve in the direction sought with a large enough effect; inconclusive = small, poorly fitted or top-dose-only effect, or another doubt; inactive = no such curve, though single readings can be large; an effect the other way counts as inactive or inconclusive. % is set by controls: 0 for no effect and ±100 for the full control effect.

`Cc1ccc(NC(=O)c2cccnc2C(=O)O)nc1` gave ELG1 repair inh inconclusive, IL1B secr inh -12, TDP1 cell CPT -23%, Gal4-VP16 FLuc -4%, RORg inh -11% and DT40 TDP1 no CPT -4%.
`CCn1c(SCC(=O)NC(C)(C)C)nnc1-c1ccncc1` gave ELG1 repair inh -10%, IL1B secr inh 3, TDP1 cell CPT -2%, Gal4-VP16 FLuc -6%, RORg inh -1% and DT40 TDP1 no CPT 9%.
`O=C(CN1CCN(C(c2ccccc2)c2ccccc2)CC1)N1CCOCC1` gave ELG1 repair inh -8%, IL1B secr inh 16, TDP1 cell CPT 9%, Gal4-VP16 FLuc -4%, RORg inh 0% and DT40 TDP1 no CPT -5%.
Screening COc1ccccc1CNC(=O)Cn1cc2c(n1)-c1c(oc(C(=O)N3CCOCC3)c1C)CC2 returned TDP1 cell CPT inconclusive and DT40 TDP1 no CPT 23µM*.
OC(COc1ccc(F)cc1Cl)CN1CCC(Cc2ccccc2)CC1 (stereo not drawn) was read as ELG1 repair inh inconclusive, IL1B secr inh -61*, TDP1 cell CPT inconclusive, Gal4-VP16 FLuc 1%, RORg inh -17% and DT40 TDP1 no CPT 21µM*.
For CCC(C)C(=O)OC1CC(O)C=C2C=CC(C)C(CCC(O)CC(O)CC(=O)O)C21 (stereo not drawn) the results were Gal4-VP16 FLuc 1% and RORg inh -2%.
For O=C(C1CCCN(S(=O)(=O)c2cccc3nsnc23)C1)N1CCc2ccccc21 (stereo not drawn) the results were ELG1 repair inh inconclusive, IL1B secr inh 0, TDP1 cell CPT inconclusive, Gal4-VP16 FLuc -14%, RORg inh inconclusive and DT40 TDP1 no CPT 23µM*.
`O=S(=O)(NCCCCCNS(=O)(=O)c1c(F)cccc1F)c1ccc2c(c1)OCCO2` gave ELG1 repair inh -20%.
COc1ccccc1CCC(=O)OCC(=O)Nc1ccc2[nH]c(=O)[nH]c2c1 was read as ELG1 repair inh 11%, IL1B secr inh 0, TDP1 cell CPT -13% and DT40 TDP1 no CPT -2%.
Screening CC(=O)Nc1ccc2nc(-c3cccs3)[nH]c2c1 returned ELG1 repair inh inconclusive, IL1B secr inh 18, TDP1 cell CPT -10%, Gal4-VP16 FLuc -9%, RORg inh -27% and DT40 TDP1 no CPT -18%.
For Cc1nn(-c2ccccc2)c2c1N(CCCC(=O)NC(C)c1ccccc1)C(=O)CS2 (stereo not drawn) the results were TDP1 cell CPT 15µM* and DT40 TDP1 no CPT inconclusive.
`CC(=O)/C(=C/Nc1ccc(Oc2ccccc2)cc1)c1ccccc1` gave ELG1 repair inh 7%, IL1B secr inh inconclusive, TDP1 cell CPT inconclusive, Gal4-VP16 FLuc 0%[0.365 µM], RORg inh 25% and DT40 TDP1 no CPT 18µM*.
Screening CCOc1ccc(C(=O)Nc2cccc(C(=O)O)c2)cc1Cl returned ELG1 repair inh inconclusive, IL1B secr inh -9, TDP1 cell CPT -12%, Gal4-VP16 FLuc inconclusive, RORg inh 6.3µM* and DT40 TDP1 no CPT inconclusive.
COc1cc2c3c(cccc3c1)C(=O)N(CCN1CCCC1)C2=O was read as IL1B secr inh -10, TDP1 cell CPT 0.037µM* and DT40 TDP1 no CPT 0.1µM*.
O=C(c1ccc(Cl)cc1)C1CCN(C(=O)c2ccccc2)CC1 was read as ELG1 repair inh inconclusive, IL1B secr inh inconclusive, TDP1 cell CPT inconclusive, Gal4-VP16 FLuc -15%, RORg inh 10% and DT40 TDP1 no CPT 15µM*.
For COc1ccccc1-c1nnc(SC/C(O)=C(\C#N)c2nc3ccccc3[nH]2)n1C1CCCCC1 the results were ELG1 repair inh inconclusive, IL1B secr inh inconclusive, TDP1 cell CPT inconclusive, Gal4-VP16 FLuc 11µM*, RORg inh 7.1µM* and DT40 TDP1 no CPT inconclusive.
`CCOc1cc2[nH]c(=S)n(CCCN3CCOCC3)c(=O)c2cc1OCC` gave ELG1 repair inh -10%, IL1B secr inh 8, TDP1 cell CPT inconclusive, Gal4-VP16 FLuc -17%, RORg inh -13% and DT40 TDP1 no CPT inconclusive.
C[C@@H]1CN([C@H](C)CO)C(=O)c2cc(NC(=O)C3CCCCC3)ccc2O[C@@H]1CN(C)Cc1ccc(C(F)(F)F)cc1 was read as ELG1 repair inh -10%, IL1B secr inh inconclusive, TDP1 cell CPT inconclusive and DT40 TDP1 no CPT inconclusive.
CC1(c2ccc([N+](=O)[O-])cc2)Nc2ccccc2S1 (stereo not drawn) was read as ELG1 repair inh inconclusive, IL1B secr inh inconclusive, TDP1 cell CPT inconclusive, Gal4-VP16 FLuc -1%, RORg inh 20% and DT40 TDP1 no CPT 0%.
For CCOC(=O)C1CCCN(S(=O)(=O)c2ccc3[nH]c(=O)ccc3c2)C1 (stereo not drawn) the results were TDP1 cell CPT -26% and DT40 TDP1 no CPT -52%.
Screening CCOC(=O)c1ccc(NC(=O)c2c(N)n(Cc3ccccc3)c(=O)[nH]c2=O)cc1 returned IL1B secr inh 36, TDP1 cell CPT 16µM* and DT40 TDP1 no CPT -101%.
For CNC(=S)N1N=C(c2ccc(Br)cc2)CC1c1ccc(Br)cc1 (stereo not drawn) the results were ELG1 repair inh 5.8µM*, IL1B secr inh inconclusive, TDP1 cell CPT 15µM*, Gal4-VP16 FLuc 3%, RORg inh -23% and DT40 TDP1 no CPT 12µM*.
Screening CN(C)S(=O)(=O)N1CCC(n2cnc3cccnc32)CC1 returned TDP1 cell CPT 0% and DT40 TDP1 no CPT 0%.
Screening N#CC1(NC(=O)COC(=O)c2cccc(-n3cnnn3)c2)CCCCC1 returned ELG1 repair inh inconclusive, IL1B secr inh -1, TDP1 cell CPT -2% and DT40 TDP1 no CPT -1%.
COc1cccc(C(=O)Nc2nnc(SCC(=O)Nc3ccc(NC(C)=O)cc3)s2)c1 was read as ELG1 repair inh inconclusive, IL1B secr inh -7, TDP1 cell CPT 2%, Gal4-VP16 FLuc inconclusive, RORg inh 11µM* and DT40 TDP1 no CPT 3%.
Screening O=C(C[n+]1ccccn1)c1ccccc1 returned ELG1 repair inh 9%, IL1B secr inh 9, TDP1 cell CPT 2%, Gal4-VP16 FLuc -7%, RORg inh -22% and DT40 TDP1 no CPT -6%.
For COc1cccc(CNC(=O)c2ccc3c(c2)nnn3C2CCCC2)c1 the results were TDP1 cell CPT inconclusive and DT40 TDP1 no CPT -26%.
